# Assay results taken from the supplement of paper PMC9694430.
# Several values for one entry are separate records, joined by “and”; a condition that tells them apart may be missing. Equal values may be shown once. Where a name gives a salt, the structure may show the parent alone.
# System: LOC_OS01G48390-cb002
# Assay: thermal shift delta Tm vs DMSO control; higher = stronger stabilization (binding)
# Settings: 12.5 µM; protein concentration 2 µM
# Procedure, shortened: (§1)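 The melting temperature shift given here is a triplicate mean, measured against protein that received only DMSO. Melting temperatures came from Boltzmann fits of differential scanning fluorimetry data on E. coli-expressed, purified rice kinase domain constructs. Each 19.5 μl well contained 2 μM kinase, 100 mM potassium phosphate pH 7.5, 150 mM NaCl, 10% glycerol, 5 × SYPRO Orange and compound in DMSO. Plates were scanned from 25°C to 95°C at 0.05°C/s.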
row,SMILES,thermal shift delta Tm
1,C[C@H](CN(C)C)Oc1nc(Nc2cc3cccc(Cl)c3cn2)cnc1C#N,4.18 °C
2,CN1c2ccccc2C(=O)Nc2cnc(Nc3ccc(N4CCC(O)CC4)cc3)nc21,0.29 °C
3,CCNc1nc(Nc2cc(F)c(C(=O)N3CCOCC3)cc2OC)ncc1C(F)(F)F,0.72 °C
4,COc1cc2ncnc(Nc3ccc(Oc4ccccc4)cc3C)c2cc1OC,0.79 °C
5,O=C1NC(=O)/C(=C/c2cccc(C(F)(F)F)c2)S1,0.08 °C
6,COc1ccc(C(=O)Nc2sc3c(c2C(N)=O)CCCC3)cc1OC,0.85 °C
7,C#Cc1cccc(Nc2ncnc3cc(OCCOC)c(OCCO)cc23)c1,2.12 °C
8,FC(F)(F)c1ccc(/C=C/c2nc(COc3ccc(CCCCn4ccnn4)cc3)co2)cc1 [Mubritinib (TAK 165)],0.23 °C
9,CNC(=O)Nc1ccc(-c2nc(N3CC4CCC(C3)O4)c3cnn(C4CCC5(CC4)OCCO5)c3n2)cc1,0.79 °C
10,CC(C)(C)NS(=O)(=O)c1cncc(-c2cc(F)c3nc(N)nn3c2)c1,0.32 °C
11,C[C@@H]1CN(CC(=O)Nc2ccc3c(c2)Cc2cccc(-c4cc(=O)cc(N5CCOCC5)o4)c2S3)C[C@H](C)O1,0.3 °C
12,COCCOc1ccc2c(c1)ncn2-c1ccc2cccc(N3CCC(N)CC3)c2n1,0.21 °C
13,Cc1ccc(NC(=O)c2ccc(CN3CCN(C)CC3)cc2)cc1Nc1nc(-c2cccnc2)cs1 [Masitinib (AB1010)],0.15 °C
14,Cn1cc(-c2cnn3c(N)c(Br)c([C@@H]4CCCNC4)nc23)cn1,0.35 °C
15,COc1ccc(-c2cc3c(C)nc(N)nc3n([C@H]3CC[C@H](OCCO)CC3)c2=O)cn1,0.57 °C
16,Cc1ccc(S(=O)(=O)/C=C/C#N)cc1,2.88 °C
17,"CCCS(=O)(=O)Nc1ccc(F)c(C(=O)c2c[nH]c3ncc(-c4ccc(Cl)cc4)cc23)c1F [Vemurafenib (PLX4032, RG7204)]",3.18 °C
18,C[C@@H](N)c1ccc(C(=O)Nc2ccnc3[nH]ccc23)cc1,0.45 °C
19,O=C(NC1CCNCC1)c1n[nH]cc1NC(=O)c1c(Cl)cccc1Cl,0.25 °C and 0.54 °C

row,SMILES,thermal shift delta Tm
1,NCC(=O)Nc1ccc(-n2nc(C(F)(F)F)cc2-c2ccc3c(ccc4ccccc43)c2)cc1,0.79 °C
2,CCn1c(-c2nonc2N)nc2cnc(Oc3cccc(NC(=O)c4ccc(OCCN5CCOCC5)cc4)c3)cc21,1.02 °C
3,COc1cc2c3cc1Oc1c(OC)c(OC)cc4c1[C@@H](Cc1ccc(O)c(c1)Oc1ccc(cc1)C[C@@H]3N(C)CC2)N(C)CC4 [Berbamine (dihydrochloride)],0.32 °C
4,COc1cc2ncc(-c3ccccc3)nc2cc1OC [Tyrphostin AG 1296],0.55 °C
5,C[C@H]1CNCCCN1S(=O)(=O)c1cccc2cncc(F)c12 [Ripasudil (K-115) hydrochloride dihydrate],0.68 °C
6,N#Cc1c(NC(=O)c2cccc3ccccc23)sc2c1CCCC2 [JNK Inhibitor IX],-0.06 °C
7,CC(C)N(CCC(=O)c1ccc2ccccc2c1)Cc1ccccc1,0.53 °C
8,COC(=O)c1ccc2c(c1)NC(=O)/C2=C(\Nc1ccc(N(C)C(=O)CN2CCN(C)CC2)cc1)c1ccccc1 [Nintedanib (BIBF 1120)],1.19 °C
9,Nc1ccc(-c2ccc3ncc4ccc(=O)n(-c5cccc(C(F)(F)F)c5)c4c3c2)cn1 [Torin 2],0.94 °C
10,COc1ccc2c(Oc3ccc(NC(=O)c4c(C)n(CC(C)(C)O)n(-c5ccccc5)c4=O)nc3)ccnc2c1,0.51 °C
11,COc1ncc(-c2ccc3nccc(-c4ccnnc4)c3c2)cc1NS(=O)(=O)c1ccc(F)cc1F,0.45 °C
12,Cc1c[nH]c(/C=C2\C(=O)Nc3ccccc32)c1CCC(=O)O,1.99 °C
13,Cc1cc(Nc2cc(Cl)nc(Oc3ccc([N+](=O)[O-])cc3)n2)n[nH]1 [Autophinib],4.13 °C
14,O=C(c1ccc(/C=C/c2n[nH]c3ccccc23)cc1)N1CCNCC1,5.36 °C
15,COc1ccc(CNC(=O)Nc2ncc([N+](=O)[O-])s2)cc1,0.63 °C
16,Cc1cc2c(F)c(Oc3ncnn4cc(OC[C@@H](C)O)c(C)c34)ccc2[nH]1,0.6 °C
17,C=CC(=O)Nc1cccc(Oc2nc(Nc3ccc(N4CCN(C)CC4)cc3)nc3ccsc23)c1,1.38 °C
18,O=c1cc(N2CCOCC2)oc2c(-c3ccc4c(c3)OCCO4)csc12,1.47 °C
19,c1nc2c(NC3CCCCC3)nc(Nc3ccc(N4CCOCC4)cc3)nc2[nH]1 [Reversine],-0.29 °C

# System: LOC_OS01G51400-cb002
# Assay: as above
# Settings: 12.5 µM; protein concentration 2 µM
# Procedure, shortened: as §1
row,SMILES,thermal shift delta Tm
1,C[C@H](CN(C)C)Oc1nc(Nc2cc3cccc(Cl)c3cn2)cnc1C#N,0.08 °C
2,CN1c2ccccc2C(=O)Nc2cnc(Nc3ccc(N4CCC(O)CC4)cc3)nc21,0.1 °C
3,CCNc1nc(Nc2cc(F)c(C(=O)N3CCOCC3)cc2OC)ncc1C(F)(F)F,0.2 °C
4,COc1cc2ncnc(Nc3ccc(Oc4ccccc4)cc3C)c2cc1OC,0.08 °C
5,O=C1NC(=O)/C(=C/c2cccc(C(F)(F)F)c2)S1,0.11 °C
6,COc1ccc(C(=O)Nc2sc3c(c2C(N)=O)CCCC3)cc1OC,0.45 °C
7,C#Cc1cccc(Nc2ncnc3cc(OCCOC)c(OCCO)cc23)c1,0.19 °C
8,FC(F)(F)c1ccc(/C=C/c2nc(COc3ccc(CCCCn4ccnn4)cc3)co2)cc1 [Mubritinib (TAK 165)],-0.08 °C
9,CNC(=O)Nc1ccc(-c2nc(N3CC4CCC(C3)O4)c3cnn(C4CCC5(CC4)OCCO5)c3n2)cc1,0.4 °C
10,CC(C)(C)NS(=O)(=O)c1cncc(-c2cc(F)c3nc(N)nn3c2)c1,0.36 °C
11,C[C@@H]1CN(CC(=O)Nc2ccc3c(c2)Cc2cccc(-c4cc(=O)cc(N5CCOCC5)o4)c2S3)C[C@H](C)O1,0.05 °C
12,COCCOc1ccc2c(c1)ncn2-c1ccc2cccc(N3CCC(N)CC3)c2n1,-0.08 °C
13,Cc1ccc(NC(=O)c2ccc(CN3CCN(C)CC3)cc2)cc1Nc1nc(-c2cccnc2)cs1 [Masitinib (AB1010)],-0.06 °C
14,Cn1cc(-c2cnn3c(N)c(Br)c([C@@H]4CCCNC4)nc23)cn1,0.23 °C
15,COc1ccc(-c2cc3c(C)nc(N)nc3n([C@H]3CC[C@H](OCCO)CC3)c2=O)cn1,0.45 °C
16,Cc1ccc(S(=O)(=O)/C=C/C#N)cc1,0.21 °C
17,"CCCS(=O)(=O)Nc1ccc(F)c(C(=O)c2c[nH]c3ncc(-c4ccc(Cl)cc4)cc23)c1F [Vemurafenib (PLX4032, RG7204)]",1.03 °C
18,C[C@@H](N)c1ccc(C(=O)Nc2ccnc3[nH]ccc23)cc1,0.27 °C
19,O=C(NC1CCNCC1)c1n[nH]cc1NC(=O)c1c(Cl)cccc1Cl,-0.23 °C and 0.38 °C

row,SMILES,thermal shift delta Tm
1,NCC(=O)Nc1ccc(-n2nc(C(F)(F)F)cc2-c2ccc3c(ccc4ccccc43)c2)cc1,-0.21 °C
2,CCn1c(-c2nonc2N)nc2cnc(Oc3cccc(NC(=O)c4ccc(OCCN5CCOCC5)cc4)c3)cc21,0.31 °C
3,COc1cc2c3cc1Oc1c(OC)c(OC)cc4c1[C@@H](Cc1ccc(O)c(c1)Oc1ccc(cc1)C[C@@H]3N(C)CC2)N(C)CC4 [Berbamine (dihydrochloride)],-0.01 °C
4,COc1cc2ncc(-c3ccccc3)nc2cc1OC [Tyrphostin AG 1296],0.63 °C
5,C[C@H]1CNCCCN1S(=O)(=O)c1cccc2cncc(F)c12 [Ripasudil (K-115) hydrochloride dihydrate],0.21 °C
6,N#Cc1c(NC(=O)c2cccc3ccccc23)sc2c1CCCC2 [JNK Inhibitor IX],0.19 °C
7,CC(C)N(CCC(=O)c1ccc2ccccc2c1)Cc1ccccc1,-0.18 °C
8,COC(=O)c1ccc2c(c1)NC(=O)/C2=C(\Nc1ccc(N(C)C(=O)CN2CCN(C)CC2)cc1)c1ccccc1 [Nintedanib (BIBF 1120)],0.18 °C
9,Nc1ccc(-c2ccc3ncc4ccc(=O)n(-c5cccc(C(F)(F)F)c5)c4c3c2)cn1 [Torin 2],0.41 °C
10,COc1ccc2c(Oc3ccc(NC(=O)c4c(C)n(CC(C)(C)O)n(-c5ccccc5)c4=O)nc3)ccnc2c1,0.18 °C
11,COc1ncc(-c2ccc3nccc(-c4ccnnc4)c3c2)cc1NS(=O)(=O)c1ccc(F)cc1F,0.55 °C
12,Cc1c[nH]c(/C=C2\C(=O)Nc3ccccc32)c1CCC(=O)O,0.25 °C
13,Cc1cc(Nc2cc(Cl)nc(Oc3ccc([N+](=O)[O-])cc3)n2)n[nH]1 [Autophinib],0.51 °C
14,O=C(c1ccc(/C=C/c2n[nH]c3ccccc23)cc1)N1CCNCC1,1.16 °C
15,COc1ccc(CNC(=O)Nc2ncc([N+](=O)[O-])s2)cc1,-0.45 °C
16,Cc1cc2c(F)c(Oc3ncnn4cc(OC[C@@H](C)O)c(C)c34)ccc2[nH]1,0 °C
17,C=CC(=O)Nc1cccc(Oc2nc(Nc3ccc(N4CCN(C)CC4)cc3)nc3ccsc23)c1,0.79 °C
18,O=c1cc(N2CCOCC2)oc2c(-c3ccc4c(c3)OCCO4)csc12,0.47 °C
19,c1nc2c(NC3CCCCC3)nc(Nc3ccc(N4CCOCC4)cc3)nc2[nH]1 [Reversine],1.66 °C
